Bioassay records from PubChem.
PLK1 PBD inh – blocks phosphopeptide binding to human PLK1 polo-box domain; P53350; Plk1 PBD binding of FITC phosphopeptide, fluorescence polarization; Potency, µM, for inactives: max response, negative = inhibition, hits mostly inhibitors; actives 2.8% (n = 360,000); AID 720504; further: potency means the concentration at half of the fitted maximal effect; series mostly up to about 57 µM; nearly all actives have a fitted effect of over 65% in size
CCT chaperon mod – modulators of cytosolic chaperonin (CCT/TRiC) activity. purified chaperonin ATPase assay, HTRF ADP detection, 30 min. activity change, % (test concentration not listed), hits read low. actives 0.3% (n = 360,000); in the data active means activity change below about -30%
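TRiC (40 or 20 nM final, by batch activity) in 30 mM Tris pH 7.4, 100 mM KCl, 5 mM MgCl2, 1 mM DTT was treated with compound at 76 uM single dose, then 10 uM ATP, 30 min at 37 °C. ADP was read by HTRF Transcreener.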
VDR inhibitor – inhibitors of human vitamin D receptor; Potency, µM, without a hit: max response, negative = inhibition, most hits filed as inhibitors; P11473; actives 0.93% (n = 400,000); VDR-SRC2-3 peptide fluorescence polarization, 2 h; AID 504847; further: potency means the concentration at half of the fitted maximal effect
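Fluorescence polarization assay measuring small-molecule disruption of VDR binding to the coregulator peptide SRC2-3. Compounds were pin-transferred (23 nl) into the reagent mix and incubated 2 h at room temperature before reading.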
MmCpn inh – M. maripaludis TRiC chaperonin inhibition; purified Mm-Cpn ATPase, ADP Transcreener TR-FRET; Potency, µM (top dose mostly 76.9 µM), inactives show top-dose activity, negative = inhibition, actives largely listed as inhibitors; actives 0.031% (n = 330,000); AID 504842; further: potency means the concentration at half of the fitted maximal effect; nearly all actives have a fitted effect of over 80% in size
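Eu-cryptate anti-ADP/ADP-d2 competition gives a ratio inversely related to ADP. Enzyme at 25 nM was pre-exposed to compound for 10 min, then given 10 uM ATP for 30 min, 37°C throughout.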
Sfp PPTase inh – blocks B. subtilis Sfp PPTase activity; Biochemical Sfp PPTase activity, qHTS; Potency, µM, inactives show largest response in the series, negative = inhibition, actives largely listed as inhibitors; actives 3.5% (n = 310,000); AID 1490;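 further: the enzyme is Sfp with the accession as filed and its product quenches rhodamine fluorescence; potency means the concentration at half of the fitted maximal effect; 0% = enzyme reaction without inhibitor and -100% = no enzyme wells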
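Step 1, compound plus 15 nM Sfp-PPTase, 15 min, room temperature. Step 2, add rhodamine-CoA (5 uM) and BHQ-2-YbbR (12.5 uM). Step 3, read 525/598 nm fluorescence at 0 and 30 min.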
G9a block – G9a (human) methyltransferase inhibition | G9a H3K9 monomethylation, AlphaScreen, 2 h | Potency, µM (highest dose often 102 µM), inactives show at the top dose activity, negative = inhibition, hits mostly inhibitors | actives 8.8% (n = 350,000) | AID 504332; further: potency means the concentration at half of the fitted maximal effect; nearly all actives have a fitted effect of over 75% in size
Target sequence (Q96KQ7 913-1193 limits assumed): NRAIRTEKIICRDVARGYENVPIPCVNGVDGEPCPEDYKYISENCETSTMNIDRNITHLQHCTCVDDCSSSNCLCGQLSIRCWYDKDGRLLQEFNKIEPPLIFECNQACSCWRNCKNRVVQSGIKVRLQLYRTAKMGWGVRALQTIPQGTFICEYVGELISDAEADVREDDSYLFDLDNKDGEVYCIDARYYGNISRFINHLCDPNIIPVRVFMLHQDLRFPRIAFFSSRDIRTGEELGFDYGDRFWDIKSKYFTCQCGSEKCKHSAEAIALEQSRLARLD
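AlphaScreen detection with an anti-monomethyl H3K9 antibody quantified product after a 2 h room-temperature reaction containing 500 nM biotinylated H3K9 peptide, 20 µM SAM and 20 nM enzyme, which had been preincubated 15 min with compound.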
TbPYK inh – Trypanosoma brucei pyruvate kinase inhibition, cherry-pick confirmation; shares compounds with PLK1 PBD inh; recombinant TbPYK, Kinase-Glo ATP luminescence; Potency, µM (series often up to 76.9 µM), without a hit: at the highest dose activity change, negative = inhibition, usual class: inhibitors; actives 67% (n = 890); AID 720569; further: potency means the concentration at half of the fitted maximal effect; nearly all actives have a fitted effect of over 70% in size
TbPYK orthogonal – TbPYK inhibition, orthogonal confirmation. Potency, µM (highest dose often 76.9 µM), for the others: top-dose activity change, negative = inhibition, most hits filed as inhibitors. shares compounds with PLK1 PBD inh. actives 62% (n = 890). recombinant TbPYK, ADP-Glo luminescence, 60 min; further: potency means the concentration at half of the fitted maximal effect; nearly all actives have a fitted effect of over 75% in size
The depositor's hits bear a star; u = inconclusive; x = no result shown; [ ] = another dose, or the depositor's remark. Sampled rows, rich in hits. Any-hit rate of the full collection: about 10%. Unless noted, the call rests on the fitted dose curve; in most records, active means well fitted curve in the direction sought with a large enough effect; inconclusive means small, poorly fitted or top-dose-only effect, or another doubt; inactive means no such curve, though single readings can be large; an effect the other way counts as inactive or inconclusive. Unless noted, on the % scale 0 is the no-effect control and ±100 the full control effect.

SMILES	PLK1 PBD inh	CCT chaperon mod	VDR inhibitor	MmCpn inh	Sfp PPTase inh	G9a block	TbPYK inh	TbPYK orthogonal
Cc1ccc(N2C(=O)NC(=O)/C(=C\c3ccoc3)C2=O)cc1	u	0	-9%	-2%	u	45µM*	u	u
CCOC(=O)[C@]12Cc3cc(OC)ccc3[C@H]1N(CC(=O)OC)C(=O)c1ccccc12	-2%	0	x	x	x	x	x	x
C[C@]12CCC3C(CC[C@H]4C[C@H](O)CC[C@]34C)[C@@H]1CC[C@@H]2C(=O)CO (some centres not stated)	x	x	-10%	x	-10%	31%[59 µM]	x	x
O=C(O)CCn1cc(C=C2C(=O)NC(=O)NC2=O)c(-c2cc3ccccc3oc2=O)n1	15µM*	-2	-9%	-4%	40µM*	u	11µM*	32µM*
O=C1CSC(c2ccccc2Cl)c2cc(Cl)ccc2N1 (configuration not stated)	x	x	u	x	-9%	11%[59 µM]	x	x
CN1CCN(c2ccc(Cl)cc2N)CC1	-1%	0	-19%	-1%	-6%	11%[0.501 µM]	x	x
CCN1C[C@@]2(COC)C3[C@@H](OC)C4[C@@H]1C3([C@@H]1C[C@]3(O)[C@H](OC(=O)c5ccccc5)[C@@H]1[C@]4(OC(C)=O)[C@@H](O)[C@@H]3OC)[C@H](OC)C[C@H]2O	x	x	-1%	x	x	21%[59 µM]	x	x
COc1ccc(OC)c(N2C(=O)NC(=O)/C(=C/c3ccc([N+](=O)[O-])s3)C2=O)c1	4.7µM*	1	u	-1%	10µM*	11µM*	4.5µM*	7.1µM*
CC1N(P(=O)(c2ccccc2)c2ccccc2)CC(O)(c2ccccc2)CC12CC2 (configuration not stated)	x	x	x	x	-4%	x	x	x
CCOP(=O)(C1=C(O)C(=O)C(C(C)(C)C)=CC1=O)c1ccccc1 (configuration not stated)	u	-1	u	-1%	40µM*	56µM*	u	u
N#Cc1ccc(CN2CC[C@@]3(CCCN(C(=O)Oc4ccccc4)C3)C2)cc1	x	x	u	x	25%	0%[12.7 µM]	x	x
O=C1NC(=O)C(=Cc2ccc(N3CCOCC3)cc2)C(=O)N1	9.5µM*	0	26%	-3%	-8%	45µM*	25µM*	u
O=C1NC(=O)C(=Cc2coc3ccc(O)cc3c2=O)C(=O)N1	27µM*	1	u	4%	13µM*	x	14µM*	u
CCCCC/C=C\C/C=C\CCCCCCCCCC(=O)NCCO	x	x	-13%	x	-2%	x	x	x
COc1ccc(/C=C2\C(=O)NC(=S)N(C)C2=O)cc1C	1.2µM*	0	45µM*	0%	18µM*	x	u	u
O=C1NC(=O)C(=Cc2c(Cl)cccc2Cl)C(=O)N1	4.7µM*	-4	u	x	x	x	25µM*	35µM*
COc1cc(O)c(C(=O)O)c(-c2cc(O)c(O)cc2C)c1	u	-2	-21%	-1%	2%	0.35µM*	2µM*	10µM*
C=CCn1c(O)c(/C=C2\C=Nc3ccccc32)c(=O)[nH]c1=O	u	2	-6%	u	u	x	x	x
Cc1ccsc1/C=C1\C(=O)NC(=S)N(C)C1=O	3µM*	1	u	-4%	20µM*	7.9µM*	11µM*	18µM*
Cc1ccc(-c2nc(CN3C(=O)CN=C(c4ccccc4Cl)c4cc(Cl)ccc43)c(C)o2)cc1	x	x	1%	x	x	-8%[59 µM]	x	x
O=c1[nH]c(=O)n(Cc2ccco2)c(O)c1/C=N/N1CCCCCC1	-3%	2	15%	2%	-19%	u	x	x
C=CCN	x	x	12%	x	8%	15%[59 µM]	x	x
CCOC(=O)[C@]12Cc3ccccc3[C@H]1N(C(C)C)C(=O)c1ccccc12	u	1	x	x	x	x	22µM*	32µM*
O=c1[nH]c(=S)n(Cc2ccco2)c(O)c1C=NCc1cccs1	-26%	-2	1%	2%	-1%	3.5µM*	u	-29%
Cc1cc(N2CCCCC2)ccc1C=C1C(=O)N(C)C(=S)N(C)C1=O	3.4µM*	-2	u	-3%	-92%	16µM*	20µM*	u
CCCCCN1C(=O)c2ccccc2[C@@]2(C(=O)OCC)Cc3cc(Cl)ccc3[C@@H]12	u	2	x	x	x	x	x	x
